PostGolgi yeast: growth inhibition of a yeast mutant, post-Golgi transport screen. post-Golgi transport phenotypic cell assay. inhibition, % at 10 µM. 98,000 tested, 0.9% active;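 note: yeast cells grown in 1536-well plates; yeast grown about 18 h at 30C before absorbance read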
Pyk2 oligo antag: blocks oligomerization of human Pyk2 in cells; Q14289; Q293 cells, Pyk2 FERM NanoBiT luminescence; stronger effect = lower value; z-score (the deposit names both 25 µM and 10 µM); 99,000 tested, 0.83% active; AID 1347419;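 active = Z-score of -3 or lower, scaled per plate to the spread of control and sample wells; inactive = z-score above -3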;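 note: negative z-score means lost luminescence so less FERM oligomerization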
PostGolgi ctrl: yeast control strain growth, post-Golgi counter-screen. efflux-deficient yeast background strain, growth absorbance A615, 16 h. inhibition, % at 10 µM. 98,000 tested, 5% active
Cav3 T inh: inhibitors of human Cav3.2 T-type calcium channel. O95180. Cav3.2-expressing cells, Fluo-4 calcium fluorescence FDSS; stronger effect = lower value. B-score at 10 µM. 100,000 tested, 4% active. AID 449739;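 active = single-dose well whose peak fluorescence ratio is a statistical outlier from its plate by either plate-standardised score or position-corrected B-score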
Starred values were filed as active, the others as inactive; / = no result shown. Hits are enriched below; roughly 8% of the tested compounds scored in any of these assays. Cut-off read from the data, not from the text of the source, unless noted: active = inhibition above about 30%; inactive = the rest.

SMILES	PostGolgi yeast	Pyk2 oligo antag	PostGolgi ctrl	Cav3 T inh
COc1cccc(C(=O)N(Cc2ccco2)Cc2cc3cccc(C)c3[nH]c2=O)c1	-6	-1.6	13	0.33
O=C(NCc1ccccc1)c1ccc(S(=O)(=O)N2CCCc3ccccc32)cc1	29	-1.6	16	-3.5
CN1/C(=C\C=Nc2ccc3ccccc3c2)C(C)(C)c2ccccc21	11	-0.97	20	-9.4*
CCOc1ccc(CC(=O)NCc2ccc3c(c2)cc(C)n3C)cc1	/	/	/	-8.1*
CC(C)CCN1C(=O)c2ccc(C(=O)OCn3nnc4ccccc4c3=O)cc2C1=O	-9	0.07	-3	-0.0081
Cc1cccc(-n2c(C)nc3c(cnn3-c3ccc(F)cc3)c2=O)c1	-4	0.36	33*	-0.21
Cn1c(N)c(S(=O)(=O)NCc2ccccc2)c(=O)n(C)c1=O	/	/	/	0.74
CCCn1c(SCC(=O)Nc2nccs2)nnc1-c1cccnc1	8	0.54	3	0.49
CCN(CC)S(=O)(=O)c1ccc(NC(=O)CC(NC(C)=O)c2ccccc2)cc1 (stereo not given)	-7	-0.39	40*	-0.33
Cc1onc(-c2ccccc2)c1-c1nc2ccccc2c(=O)o1	12	-0.4	32*	1.4
O=C(c1cc2ccccc2oc1=O)N(Cc1ccccc1)Cc1ccc2c(c1)OCO2	/	-3.1*	/	-6.1*
CC(=O)C(Sc1nn(C)c(=S)s1)C(=O)Nc1ccccc1 (stereo not given)	11	0.31	2	-1.6
COc1ccc(-c2nc(CSCC(=O)N3CCN(C(=O)c4ccco4)CC3)c(C)o2)cc1OC	-7	/	-4	0.28
Cn1c(=O)c2c(nc(N3CCN(c4ccccn4)CC3)n2Cc2ccccc2Cl)n(C)c1=O	-1	0.58	33*	0.72
CC1CC(C)CN(CCCNC(=O)C2CCC(=O)N2C2CCCC2)C1 (stereo not given)	0	2.8	17	0.2
Cc1cccc(COCCN2CCN(S(=O)(=O)c3ccccc3)CCC2=O)c1	/	/	/	-0.24
c1ccc(Cc2nc3ccccc3o2)cc1	9	1	3	0.0076
Cc1cc(NC(=O)CSc2ccc3ccccc3c2)no1	1	0.1	1	-2.2
Cc1ccc(/C(N)=N/OC(=O)c2cccc(F)c2)cc1	-3	0.38	44*	0.01
O=[N+]([O-])c1ccc(N=Nc2ccc(O)cc2O)cc1	-3	-1.3	4	-8.8*
COc1ccccc1-c1cc(C(F)(F)F)nc(S(C)(=O)=O)n1	46*	-0.23	86*	/
O=C(Nc1ccc(Br)cc1)c1cccnc1N1CCCCC1	-3	0.42	32*	-0.77
COc1ccc(Br)cc1C(=O)Nc1cc(C)cc(C)c1	9	0.79	17	0.31
Cc1cc(NC(=O)CCCC(=O)N(CC(=O)NCCc2ccccc2)Cc2ccc(F)cc2)no1	0	0.81	6	0.006
O=S(=O)(c1ccccc1)c1cnc(-c2cccnc2)nc1-c1ccccc1	-2	-0.53	9	/
SMILES	PostGolgi yeast	Pyk2 oligo antag	PostGolgi ctrl	Cav3 T inh
Cc1cc(Cl)ccc1Oc1cccc(C(=O)/C(C#N)=C/N(C)C)c1	5	-1.9	65*	-0.12
Cc1nc2ccccc2c2oc(C(=O)N3CCc4ccccc4C3)cc12	-10	/	35*	1.1
COc1cccc(OCCCCN2CCCCC2)c1	7	-0.18	9	1.4
O=C1c2cnc3nc(SCc4ccccc4)nn3c2CC2c3ccccc3CCN12 (stereo not given)	68*	-0.15	96*	-0.68
CC(OC(=O)CN(C)S(=O)(=O)c1ccc(Cl)cc1)C(=O)Nc1cccc(Cl)c1 (stereo not given)	1	0.54	20	-6.6*
O=C(CSc1ccc2nnc(-c3ccc(Cl)cc3)n2n1)N1CCc2ccccc21	-9	/	-2	/
O=C(c1ccc([N+](=O)[O-])cc1)N(Cc1ccc(Br)cc1)N1C(=O)CCCC1=O	4	0.26	6	-0.72
Cc1nc2ncnn2c(C)c1CCC(=O)N1CCN(c2ccccn2)CC1	-6	0.37	-6	-0.092
O=C(Nc1nc2nc(-c3ccccc3)cc(-c3ccccc3)n2n1)c1ccco1	4	-3.5*	16	-1.1
COc1ccccc1NC(=O)CN1CCN(c2ccc(Cl)cc2)CC1	1	0.32	32*	0.17
O=C(Nc1ccc(CN2CCOCC2)cc1)c1ccc(-c2cc(Cl)ccc2Cl)o1	73*	-1.5	65*	0.42
COc1ccc(N/C=C(\C#N)c2nc3ccccc3n2C)c(OC)c1	24	-0.17	49*	-0.92
CCCCC12CN3CC(C)(CN(C1)C31C(=O)N(C)c3ccc(C)cc31)C2=O (stereo not given)	/	0.53	/	-0.55
CCOC(=O)c1cccnc1SCC(=O)N(C)c1ccccc1	8	0.52	7	-1.6
Cc1cc(Cl)cc(C)c1OCCCCN1CCOCC1	35*	-0.23	-2	-0.0097
COc1ccc(-n2c(C)cc(C(=O)CSc3nnc(-c4ccoc4C)n3C)c2C)cc1	3	-0.01	10	-0.037
O=C(COc1ccc(-c2ccccc2)cc1)N1CCN(S(=O)(=O)Cc2ccccc2)CC1	0	-1	8	-0.098
CC1CC(C)CN(CCOc2ccc(Cl)cc2Cl)C1 (stereo not given)	89*	0.23	29	-0.77
CC(C)=CC(=O)OCC(=O)Nc1ccc(F)cc1Cl	12	0.84	33*	0.9
O=C(Nc1ccccc1C(=O)N/N=C/c1ccc(F)cc1)c1ccccc1Br	7	0.46	21	0.95
O=C(Nc1cccnc1)C1CCCN(S(=O)(=O)c2cccc3nsnc23)C1 (stereo not given)	2	1.3	0	1
O=C(Cn1nc(C(F)(F)F)c2c1CCCC2)Nc1ccc2c(c1)OCO2	-5	0.25	11	-4.9*
CCOC(=O)c1nnn(-c2nc(OC)nc(N3CCCCC3)n2)c1-c1ccccc1	9	/	20	-6.1*
Cc1cc(Cl)ccc1OCc1nc(-c2ccc(O)cc2)n[nH]1	5	-1.8	96*	-0.58
O=C(NC1CC2CCC(C1)N2C(=O)NCc1ccccc1)C1CC1 (stereo not given)	20	-0.22	2	0.93
SMILES	PostGolgi yeast	Pyk2 oligo antag	PostGolgi ctrl	Cav3 T inh
CCC1(C)Cc2ccccc2-c2nc(-c3ccccc3)oc(=O)c21 (stereo not given)	-2	-0.1	9	-1.4
COc1ccc(-n2c(-c3ccccc3)cc3c2CCCC3=O)cc1	10	-1.8	68*	-0.12
O=C(Nc1ccc(-n2nncc2-c2ccco2)cc1)c1cc2ccccc2oc1=O	12	-0.04	6	1
COC(=O)c1cc(Br)ccc1OC(=O)c1cccnc1	5	0.56	0	-0.11
Cc1ccc(S(=O)(=O)N(C)CCCC(=O)n2nc(C)cc2C)cc1	3	-0.23	12	-0.77
CC(C)Cn1c(CN2CCCCC2C)nc2c1c(=O)n(C)c(=O)n2C (stereo not given)	-3	/	3	-0.17
O=C(CSc1nc2ccccc2c(=O)n1Cc1ccco1)N1CCN(c2ccccc2)CC1	1	-1	36*	-4.9*
CC(=O)N1CCC2(CC1)CC(=O)c1cc(Cl)ccc1O2	/	/	/	0.47
Cc1ccc(-n2nnc(-c3cccnc3Cl)n2)cc1	/	/	/	1.1

Bioassay records as filed in PubChem BioAssay.
